Calls of active or inactive are those of the source. The calls were made as follows: active = hit-call score of the fitted dose curve at least 0.9, where 1 is the maximum; inactive = score below 0.9.

The experiment in a line: CCTE_Simmons_MITO_basal_resp_rate: CCTE's HepG2 Seahorse XF Respirometric Screening Assay at Basal Respiratory State, Simmons Lab (AID 2284001). Particulars: actives raise or lower the signal. As to the method:
CCTE_Simmons_MITO is cell-based, respirometric assay using HepG2 cells and a Seahorse XF Analyzer to measure oxygen consumption rates over four temporal phases spanning a total of 72 minutes: pre-injection (pre-treatment), basal (following test compound injection), maximal (following FCCP uncoupler injection), and inhibited (following rotenone/antimycin A injection)CCTE_Simmons_MITO_basal_resp_rate is one of 4 assay components calculated from the CCTE_Simmons_MITO assay. It is designed to make measurements of basal respiration using a form of respirometric reporter, as detected with […] signals by Seahorse XF96 technology. Data from the assay component CCTE_Simmons_MITO_basal_resp_rate was analyzed at the endpoint, CCTE_Simmons_MITO_basal_resp_rate_OCR, with bidirectional fitting relative to DMSO as the negative control and baseline of activity. Using a type of respirometric reporter, measures of basal respiration for gain or loss-of-signal activity can be used to understand cellular oxygen consumption as it relates to cellular respiration. To generalize the intended target to other relatable targets, this assay endpoint is annotated to the mitochondria intended target family, where the subfamily is respiration.
Test chemicals were administered as a titrated series of 7 concentrations from 125 nM up to 100 uM [final] prior to kinetic endpoint detection at 6 minute intervals [3 min mix followed by 3 minutes measure] for 72 minutes. Three biological replicates of technical singles were run for every chemical concentration tested. Dimethylsulfoxide [DMSO] was used as the vehicle control. The electron transport chain inhibitor fenpyroximate was used as the positive control for decreased basal respiration and was administered as a titrated series of 6 concentrations from 250 nM up to 2.75 uM [final] with technical triplicates for the top concentration only. The uncoupler 2,4-dintirophenol was used as the positive control for increased basal respiration and was administered as a titrated series of 6 concentrations from 938 nM up to 40 uM [final] with technical triplicates for the top concentration only. A Seahorse XF Analzyer is required to measure the response.
On to `O=C1c2ccccc2C(=O)N1CCc1noc(-c2ccc(CN3CCCCCC3)s2)n1`, for which the AC50 is 57.5 µM (active).

Consider `CC(C)(O)c1ccc(CNC(=O)c2cccnc2Oc2ccc3nonc3c2)cc1`, for which the compound was classed as inactive.

For the compound `CC(C)(C)c1csc(-c2cc3cc(OCc4ccccc4CC(=O)O)ccc3o2)n1`, the AC50 is 4.24 µM (active).

On to `Cc1cc(F)ccc1-c1cc(N2CC[C@@H](O)[C@H]2CO)ncc1N(C)C(=O)C(C)(C)c1cc(C(F)(F)F)cc(C(F)(F)F)c1`, for which the AC50 was 40.8 µM (active).

For `CCN(Cc1cccnc1)C(=O)c1cccc(Cl)c1[C@]1(C)C(=O)N(Cc2ccc(OC)cc2OC)c2ccc(Cl)cc21`, the AC50 is 2.36 µM (active).

On to `CC(=O)N1CCN(c2ccc(OC[C@H]3CO[C@](Cn4ccnc4)(c4ccc(Cl)cc4Cl)O3)cc2)CC1`, for which the AC50 is 8.55 µM (active).

On to `CCCCCCCCCCCO`, for which the AC50 is 80.1 µM (active).

As to `CN(C)C(=O)C1(N2CCCCC2)CCN(CC[C@@]2(c3ccc(Cl)c(Cl)c3)CN(C(=O)c3ccccc3)CCO2)CC1`, the compound was classed as inactive.

Take `NCc1cccc(C2CCN(C(=O)c3ccc(C#Cc4ccccc4F)o3)CC2)c1`: the AC50 is 37.2 µM (active).

As to `O=C(O)Cc1cc(I)c(Oc2ccc(O)c(I)c2)c(I)c1`, the AC50 is 27 µM (active).

Take `CCCCCCCCCC(=O)O`: the AC50 is 23.2 µM (active).

As for `NC(=O)c1nc(-c2cccc(-c3cc(F)ccc3OCC(F)(F)C(F)(F)F)c2)n[nH]1`, the AC50 is 6.26 µM (active).

As for `C[C@]12CC[C@@H]3c4ccc(O)cc4CC[C@H]3[C@@H]1CC[C@H]2O`, the AC50 was 36.1 µM (active).

Regarding `OC12N=C(c3ccccc3)SC1Cc1cc(Cl)ccc12` (centres undefined), the result was inactive.

Take `O=C1CCC(C2CCCCC2)CC1`: the call was inactive.

Consider `Cc1c2ccccc2c(C)c2c1ccc1ccccc12`, for which the AC50 was 17.1 µM (active).

Take `CC1(C)NC(=O)N(c2ccc([N+](=O)[O-])c(C(F)(F)F)c2)C1=O`: the AC50 is 37.2 µM (active).

For the compound `Cc1cc2c(cc1C(F)(F)F)N(C(=O)Nc1ccc(Oc3cccnc3C)nc1)CC2`, the result was inactive.

As for `CC/C(=C(/CC)c1ccc(O)cc1)c1ccc(O)cc1`, the AC50 was 8.17 µM (active).

As for `CN(C)c1ccc(C(=C2C=CC(=[N+](C)C)C=C2)c2ccc(N(C)C)cc2)cc1`, the AC50 is 50 µM (active).

As for `CN1C(=O)N(c2ccccc2Br)Cc2cnc(Nc3ccc4c(c3)OCC(CO)O4)nc21` (centres undefined), the AC50 was 35.1 µM (active).

As for `CCCCCCCCOC(=O)c1cc(O)c(O)c(O)c1`, the AC50 is 13.6 µM (active).

In the case of `CCCCOC(=O)c1ccc(O)cc1`, the AC50 is 23.7 µM (active).

Regarding `CC(C)(c1cc(Br)c(O)c(Br)c1)c1cc(Br)c(O)c(Br)c1`, the AC50 is 4.5 µM (active).

What is called AC50 is the midpoint of the concentration-response curve, whichever way the signal moves.

The values above are taken from PubChem BioAssay (EPA / NIEHS).
